Bioassay records: PubChem BioAssay, National Center for Advancing Translational Sciences (NCATS)
Only a selection was taken, and hits are over-represented in it overall.
Sm TGR block = blocks Schistosoma mansoni thioredoxin glutathione reductase | Q962Y6 | purified TGR, DTNB reduction, TNB absorbance 405 nm | Potency, µM (titrated, usually from 114 µM), most hits filed as inhibitors | 360,000 tested, 3% active | AID 485364; further: nearly all actives have a fitted effect of over 60% in size
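TGR 20 nM + NADPH 100 uM (dispensed conc.), cpd preinc 15 min RT; start with NADPH (500 uM addition) then DTNB (15 mM addition). Kinetic TNB absorbance, 405 nm filter. Four-parameter Hill fit across titration.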
Shiga inhibitor = inhibitors of Shiga toxin in Vero cells; AID 2315; Vero cells, Shiga toxin protein synthesis inhibition reporter; 290,000 tested, 9.2% active; inhibition, % at 38.7 µM; in the data active means inhibition mostly above about 28%, no sharp cut-off; inactive means mostly below about 43%
Giardia FBPA inh = inhibitors of Giardia lamblia fructose-1,6-bisphosphate aldolase; A8B2U2; purified Giardia FBPA; Potency, µM (highest dose often 59.6 µM), usual class: inhibitors; 290,000 tested, 0.71% active; AID 2451; further: nearly all actives have a fitted effect of over 55% in size
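Giardia FBPA (40 nM reagent) was preincubated 10 min at RT with compound (up to 57.5 uM final), then substrate plus GAPDH/TPI/NAD/arsenate coupling system with diaphorase/resazurin was added; resorufin fluorescence (525/598 nm) was read after 20 min.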
LmPK inh = inhibitors of Leishmania mexicana pyruvate kinase; Q27686; purified LmPK, Kinase-Glo ATP luminescence, 1 h; Potency, µM (titrated, usually from 57.5 µM), actives largely listed as inhibitors; 290,000 tested, 0.37% active; AID 1721
Target sequence (Q27686 whole entry, looked up): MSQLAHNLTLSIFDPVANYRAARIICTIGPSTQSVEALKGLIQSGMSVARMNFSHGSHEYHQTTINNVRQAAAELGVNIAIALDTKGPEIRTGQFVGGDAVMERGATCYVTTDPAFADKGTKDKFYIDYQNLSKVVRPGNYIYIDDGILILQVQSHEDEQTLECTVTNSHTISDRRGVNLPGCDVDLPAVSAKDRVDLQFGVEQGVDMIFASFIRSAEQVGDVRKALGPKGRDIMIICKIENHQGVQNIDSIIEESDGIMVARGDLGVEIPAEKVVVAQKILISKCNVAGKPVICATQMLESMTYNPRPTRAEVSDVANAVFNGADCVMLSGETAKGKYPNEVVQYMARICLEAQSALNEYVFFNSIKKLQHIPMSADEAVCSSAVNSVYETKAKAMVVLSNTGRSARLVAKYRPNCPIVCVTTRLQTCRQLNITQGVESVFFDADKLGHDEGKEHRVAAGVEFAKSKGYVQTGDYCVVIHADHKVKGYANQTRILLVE
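Purified LmPK (0.1 nM) with 0.5 mM PEP and 0.1 mM ADP in imidazole buffer pH 7.2 with MgCl2/KCl, 1 h at room temperature. ATP formed was read by luciferase luminescence and normalized to no-enzyme and uninhibited controls.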
CHX counter = counter-screen hit for Shiga toxin inhibitors, cycloheximide. cell reporter, cycloheximide protein synthesis inhibition counterscreen. max response, %. 300,000 tested, 12% active. AID 2314; in the data active means max response mostly above about 13%, no sharp cut-off; inactive means mostly below about 14%; further: read at 38.3 µM for the half of the compounds with a filed dose
TbPYK inhibitor = blocks Trypanosoma brucei pyruvate kinase; Q57TT1; TbPYK enzyme, Kinase-Glo Plus ATP luminescence, 45 min; Potency, µM (highest dose often 76.8 µM), usual class: inhibitors; 410,000 tested, 0.12% active; AID 624173; further: nearly all actives have a fitted effect of over 50% in size
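ADP (130 uM final) triggers the TbPYK reaction after compound addition; incubation is 45 min at room temperature. Kinase-Glo Plus is then added and luminescence imaged. Normalized data are fitted to concentration-effect curves.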
A number is an active result; n = inactive; u = inconclusive; x = no result given; [ ] = another dose, or the depositor's remark. Unless noted, the call rests on the fitted dose curve; in most records, active means well fitted curve in the direction sought with a large enough effect; inconclusive means small, poorly fitted or top-dose-only effect, or another doubt; inactive means no such curve, though single readings can be large; an effect the other way counts as inactive or inconclusive.

SMILES | Sm TGR block | Shiga inhibitor | Giardia FBPA inh | LmPK inh | CHX counter | TbPYK inhibitor
Cc1cc(NC(=O)c2cccnc2)ccc1Br | n | 44.5 | n | n | 31.1 | n
CCOc1ccc(N2C(=O)/C(=C/c3ccco3)C(=O)NC2=S)cc1 | 22.4µM | x | n | n | n | u
COc1ccccc1C(=O)Nc1nnc(-c2ccccc2)s1 | n | x | n | n | 35 | n
C=CCn1c(SCC(=O)Nc2c(C)n(C)n(-c3ccccc3)c2=O)nc2scc(-c3ccccc3)c2c1=O | n | n | n | n | n | n
CCOC(=O)C1=C(C)NC(=O)/C1=C\N(C)C | 20µM | n | n | n | n | n
CCOC(=O)c1c(C)nn(-c2ccc(NC(=O)/C=C/C(=O)O)cc2)c1C | 50.1µM | n | n | n | n | n
O=C(OCc1ccccc1)c1ccc2c(c1)-c1ccccc1C2=O | n | 26.7 | n | n | 16.2 | n
CC(=O)c1ccc(NC(=O)CSc2nc(N3CCOCC3)nc(N3CCOCC3)n2)cc1 | n | 61.9 | n | n | 42.1 | n
COCc1cc(C)nc2c1C(=O)NC(c1ccc(C)cc1)N2Cc1ccccc1 (configuration not stated) | n | x | x | x | x | n
COc1cccc2c1C(=O)c1c(O)c3c(c(O)c1C2=O)C[C@@](O)(C(=O)CO)C[C@@H]3OC1CC(N)C(O)C(C)O1 (some centres not stated) | x | x | x | x | x | n
COc1ccccc1N(CC(=O)NCCSCc1ccco1)S(=O)(=O)c1ccccc1 | 50µM | n | n | n | n | n
O=C(Nc1ccncc1)c1cn(-c2ccccc2)nc1-c1cccs1 | n | n | n | n | 44 | n
COc1cc(OC)cc(C(=O)N=c2sc3ccccc3n2C)c1 | n | 32.8 | n | n | 29.3 | n
CCCCC(C=O)NC(=O)C(CC(C)C)NC(=O)OCc1ccccc1 (configuration not stated) | x | x | n | x | x | x
Cc1sc(NC(=O)c2sc3nc4c(C)cccc4cc3c2N)c(C#N)c1C | n | 37 | u | n | 19 | n
Cn1c(Cc2ccccc2)nnc1SCc1cc(=O)n2ccsc2n1 | n | n | n | n | n | n
O=C(CN1C(=O)c2cccnc2Oc2ccc(Cl)cc21)N1CCCCCC1 | n | n | x | n | n | n
CS(=O)(=O)c1ccc(Cl)c(NC(=O)COC(=O)c2c(Cl)cccc2Cl)c1 | x | n | n | n | n | n
CCc1ccc(Oc2cc(C)nc(N)n2)cc1 | n | 65 | n | n | 26 | n
COc1cc2c(cc1OC)C(c1ccco1)CC(=O)N2 (configuration not stated) | n | n | n | n | n | n
Cc1[nH]c2ccc(C(=O)Nc3ccc(F)cc3)cc2c1C | n | x | x | x | x | n[15.4 µM]
Fc1ccc(-n2c(-c3ccc4ccccc4n3)n[nH]c2=S)cc1Cl | n | n | n | n | n | n
Cc1cccc(-c2noc(CSc3nc(-c4ccc(F)cc4)cc(=O)[nH]3)n2)c1 | n | x | x | x | x | n[15.4 µM]
N/C(=N\OC(=O)Cc1ccc(Cl)cc1)c1ccncc1 | n | n | n | n | n | n
COc1ccc(CNc2ccnc(-c3cccnc3)n2)c(OC)c1 | x | x | n | x | x | x
SMILES | Sm TGR block | Shiga inhibitor | Giardia FBPA inh | LmPK inh | CHX counter | TbPYK inhibitor
COc1ccc(CNC(=O)C(=O)c2cn(CC(=O)N3CCCC3)c3ccccc23)cc1 | n | n | x | n | 18.5 | n
COC(=O)c1ccc(C(=O)Nc2ccc(F)cc2)cc1 | n | x | x | x | x | n
Cc1ccc(N(CC(=O)Nc2ccc3c(c2)OCCO3)S(=O)(=O)c2c(C)noc2C)cc1 | n | n | n | n | n | n
CC(C)Cc1csc(NC(=O)c2ccc(Cl)cc2)c1C(=O)O | n | n | n | n | n | n
CCc1cccc(CC)c1NC(=O)c1c(C)oc2ccc(O)c(CN3CCOCC3)c12 | n | x | x | x | x | n
c1ccc2c(c1)OCCc1c-2[nH]c2ccccc12 | u | n | n | n | 13.7 | n
Cc1ccc2nc(N3CCN(c4ccccc4F)CC3)c3nnnn3c2c1 | n | x | x | x | x | n
O=C(Cn1c(CO)nc2ccccc21)Nc1ccc2c(c1)OCCCO2 | n | x | x | x | x | n
O=C(N/N=C/C(Cl)=C\c1ccccc1)c1cccs1 | n | 81.3 | n | n | 51.2 | n
O=C(Nc1ccc(S(=O)(=O)Nc2nccs2)cc1)c1ccc(F)cc1 | n | n | n | n | n | n
O=C(CSCc1ccco1)Nc1cc(C(F)(F)F)ccc1N1CCOCC1 | 22µM | n | n | n | n | n
Cc1ccc2oc(C(=O)Nc3nnc(C)s3)c(C)c2c1 | n | n | n | n | 17 | n
COc1ccc(C)cc1NC(=O)CSc1nc(=O)n(Cc2cccnc2)c2c1CCC2 | n | x | x | x | x | n
COc1ccc(OCC(O)CNC(=O)c2sccc2Cl)cc1 (configuration not stated) | n | n | n | n | 19.7 | n
O=c1oc2ccccc2c(Cl)c1CN1CCCCC1 | 4.5µM | n | n | n | n | n
O=C(NCCN1CCNCC1)c1ccccn1 | n | 100.5 | n | n | n | n
COc1ccc(Nc2ccc(Cl)nn2)cc1 | n | n | n | n | 15.2 | n
COc1ccc(CNC(=O)C2CC(c3ccccc3C(F)(F)F)=NO2)cc1 (configuration not stated) | n | n | n | n | n | n
C=CCn1c(SCC(C)=O)nc2scc(-c3ccc(C)o3)c2c1=O | 16µM | 19 | n | n | 20 | n
CCCN(CCC)C1=N/C(=C\c2ccco2)C(=O)N1c1ccccc1 | 16µM | n | n | n | n | n
COc1ccc(C(=O)COC(=O)Cc2c[nH]c3ccccc23)c(OC)c1 | n | x | x | x | x | n
COc1ccc(C2=NCC(=O)N(CC(=O)NCc3ccco3)c3sc4c(c32)CCCC4)cc1 | u | n | n | n | n | n
O=C(CSc1nc2ncc(Cl)cc2[nH]1)N1CCOCC1 | x | x | x | x | x | n
N#CCCn1c(=O)c(-c2ccccc2)nc2cnc(Oc3cccc(Cl)c3)nc21 | x | x | n | x | x | n
